Experimental data taken from the supplement of paper PMC12669032.

Experiments:
Assay in all cases: growth AUC relative to DMSO control (median of replicates) (fraction); higher = more growth (less inhibition), active = hit call of the paper
Conditions in all cases: 20 µM; 24 h;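 active = AUC reduced over 20% with Padj below 0.05 in at least 2 of 3 replicates; inactive = otherwise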
[1] = system: Coprococcus comes
In short: (§1)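 Gut bacterial monocultures were grown anaerobically at 37 °C in mGAM from a starting OD600 of 0.05 with 20 µM compound (1% DMSO), in round-bottom 96-well plates under pierced gas-permeable seals, and OD600 was read hourly for 24 h. With the minimum OD set to 0, area under the growth curve was normalised to the plate median of solvent-only wells, or to row and column medians on the industrial chemical plate. Each value is the median of three biological replicates grown on separate days.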

[2] = system: Escherichia coli ED1a
In short: as §1

[3] = system: Escherichia coli IAI1
In short: as §1

[4] = system: Eubacterium rectale
In short: as §1

[5] = system: Fusobacterium nucleatum subsp. animalis
In short: as §1

[6] = system: Lactobacillus gasseri
In short: as §1

[7] = system: Lactobacillus paracasei
In short: as §1

[8] = system: Odoribacter splanchnicus
In short: as §1

[9] = system: Parabacteroides distasonis
In short: as §1

[10] = system: Parabacteroides merdae
In short: as §1

[11] = system: Roseburia intestinalis
In short: as §1

[12] = system: Streptococcus salivarius
In short: as §1

Measured: growth AUC

CCOC(=O)c1ccccc1S(=O)(=O)NC(=O)Nc1nc(Cl)cc(OC)n1
inactive: [1] 0.988 | [2] 1.03 | [3] 1.02 | [4] 1.05 | [5] 1.07 | [6] 0.969 | [7] 1.05 | [8] 1.1 | [9] 1.07 | [10] 1.04 | [11] 1.01 | [12] 0.972

Cc1cc(C(F)(C(F)(F)F)C(F)(F)F)ccc1NC(=O)c1cccc(I)c1C(=O)NC(C)(C)CS(C)(=O)=O
inactive: [1] 1.21 | [2] 1.1 | [3] 1.14 | [4] 1.09 | [5] 1.13 | [6] 3.03 | [7] 1.48 | [8] 0.994 | [9] 0.795 | [10] 0.99 | [11] 1.67 | [12] 0.919

COc1ccc(C(c2ccc(OC)cc2)C(Cl)(Cl)Cl)cc1
inactive: [1] 0.978 | [2] 1.04 | [3] 0.967 | [4] 0.882 | [5] 1.06 | [6] 1.13 | [7] 1.02 | [8] 1 | [9] 0.938 | [10] 0.71 | [11] 0.987 | [12] 0.992

CCC(C)Nc1c([N+](=O)[O-])cc(C(C)(C)C)cc1[N+](=O)[O-] (stereo not given)
inactive: [1] 0.975 | [2] 1.01 | [3] 0.939 | [4] 0.995 | [5] 1.02 | [6] 0.938 | [7] 1.01 | [8] 1.02 | [9] 0.919 | [10] 0.966 | [11] 0.927 | [12] 1.04

O=C(NCCc1ncc(C(F)(F)F)cc1Cl)c1ccccc1C(F)(F)F
inactive: [1] 1 | [2] 1.01 | [3] 0.988 | [4] 0.964 | [5] 0.875 | [6] 0.999 | [7] 1.01 | [8] 0.985 | [9] 0.96 | [10] 0.996 | [11] 0.987 | [12] 1.01

ClC1=C(Cl)C2(Cl)C3COCC3C1(Cl)C2(Cl)Cl (stereo not given)
inactive: [1] 0.912 | [2] 1 | [3] 1.03 | [4] 0.992 | [5] 1.12 | [6] 1.01 | [7] 0.94 | [8] 0.99 | [9] 0.987 | [10] 1.02 | [11] 1.08 | [12] 0.915

CO/C=C(/C(=O)OC)c1ccccc1Oc1cc(Oc2ccccc2C#N)ncn1
inactive: [1] 0.964 | [2] 0.991 | [3] 0.976 | [4] 0.948 | [5] 0.969 | [6] 0.908 | [7] 1.06 | [8] 0.959 | [9] 0.9 | [10] 0.955 | [11] 0.961 | [12] 0.991

CCNc1nc(NC(C)C)nc(OC)n1
inactive: [1] 1.02 | [2] 1 | [3] 0.999 | [4] 1.05 | [5] 1.05 | [6] 0.911 | [7] 0.969 | [8] 1.01 | [9] 0.922 | [10] 0.982 | [11] 0.953 | [12] 0.945

O=C(NC(=O)c1c(F)cccc1F)Nc1cc(Cl)c(OC(F)(F)C(F)F)c(Cl)c1
inactive: [1] 0.96 | [2] 0.965 | [3] 0.982 | [4] 0.892 | [5] 0.877 | [6] 0.986 | [7] 0.62 | [8] 0.983 | [9] 0.994 | [10] 0.992 | [11] 0.977 | [12] 0.962

CN(C)S(=O)(=O)N(SC(F)(Cl)Cl)c1ccccc1
inactive: [1] 1.04 | [2] 1.03 | [3] 1.01 | [4] 1.09 | [5] 1.06 | [6] 1.03 | [7] 1.07 | [8] 1.04 | [9] 1.02 | [10] 0.99 | [11] 0.993 | [12] 0.998

O=c1oc2ccccc2c(O)c1C1CC(c2ccc(-c3ccccc3)cc2)Cc2ccccc21 (stereo not given)
inactive: [1] 0.946 | [2] 1 | [3] 0.959 | [4] 0.502 | [5] 1.02 | [6] 0.574 | [7] 0.887 | [8] 0.959
active: [9] 0.0292 | [10] 0.0278 | [11] 0.711 | [12] 0.709

COCc1c(F)c(F)c(COC(=O)[C@@H]2[C@@H](C=C(Cl)Cl)C2(C)C)c(F)c1F
inactive: [1] 0.981 | [2] 1.03 | [3] 1.02 | [4] 1.09 | [5] 1.09 | [6] 1.03 | [7] 1.04 | [8] 1.03 | [9] 1 | [10] 1.01 | [11] 0.979 | [12] 0.986

COCC(=O)N(c1c(C)cccc1C)C(C)C(=O)OC (stereo not given)
inactive: [1] 1.02 | [2] 0.989 | [3] 1.01 | [4] 1.04 | [5] 1.09 | [6] 1.09 | [7] 0.987 | [8] 1.04 | [9] 1.05 | [10] 1.05 | [11] 1.01 | [12] 0.986

CCC1(C(=O)NC(C)c2ccc(Cl)cc2)C(C)C1(Cl)Cl (stereo not given)
inactive: [1] 0.97 | [2] 0.964 | [3] 1 | [4] 1 | [5] 0.886 | [6] 0.871 | [7] 0.955 | [8] 0.851 | [10] 0.91 | [11] 0.888 | [12] 0.97
active: [9] 0.641

CCOP(=S)(OCC)Oc1cc(Cl)c(SC)cc1Cl
inactive: [1] 1.02 | [2] 0.999 | [3] 0.977 | [4] 0.897 | [5] 1.03 | [6] 0.981 | [7] 0.995 | [8] 1.12 | [9] 1.01 | [10] 0.926 | [11] 0.994 | [12] 1.01

O=C(O)C(F)(F)C(F)(F)C(F)(F)C(F)(F)C(F)(F)C(F)(F)C(F)(F)F
inactive: [1] 1.02 | [2] 1 | [3] 0.998 | [4] 1 | [5] 1 | [6] 1.01 | [7] 0.966 | [8] 0.979 | [9] 0.934 | [10] 1 | [11] 1 | [12] 1.01

CC(C)(C)C(O)C(Cc1ccc(Cl)cc1Cl)n1cncn1 (mixture of isomers)
inactive: [1] 0.982 | [2] 0.981 | [3] 0.979 | [4] 0.845 | [5] 0.963 | [6] 0.947 | [7] 1.01 | [8] 0.989 | [9] 0.871 | [10] 0.889 | [11] 0.918 | [12] 0.974

COP(=S)(OC)SCC(=O)N(c1ccc(Cl)cc1)C(C)C
inactive: [1] 1.04 | [2] 0.988 | [3] 0.976 | [4] 0.964 | [5] 0.985 | [6] 1.03 | [7] 1.04 | [8] 1 | [9] 0.861 | [10] 0.924 | [11] 1.03 | [12] 0.992

CC(C)C1(C)N=C(c2nc3ccccc3cc2C(=O)O)NC1=O (stereo not given)
inactive: [1] 1.01 | [2] 0.985 | [3] 0.983 | [4] 0.965 | [5] 1.02 | [6] 1.03 | [7] 0.891 | [8] 0.908 | [9] 0.986 | [10] 0.997 | [11] 1.03 | [12] 0.935

CCNc1nc(NC(C)C(C)C)nc(SC)n1 (stereo not given)
inactive: [1] 0.977 | [2] 0.979 | [3] 0.991 | [4] 0.89 | [5] 0.997 | [6] 1.06 | [7] 0.81 | [8] 0.954 | [9] 1.04 | [10] 0.992 | [11] 1.04 | [12] 0.97

CCCCCCCCSC(=O)Oc1cc(Cl)nnc1-c1ccccc1
inactive: [1] 0.98 | [2] 0.976 | [3] 0.972 | [4] 0.868 | [5] 0.914 | [6] 1.02 | [7] 1.04 | [8] 0.905 | [9] 0.99 | [10] 0.967 | [11] 1.06 | [12] 0.963

COP(=O)(OC)C(O)C(Cl)(Cl)Cl (stereo not given)
inactive: [1] 1.03 | [2] 1.02 | [3] 1.01 | [4] 1.08 | [5] 0.973 | [6] 1 | [7] 1.02 | [8] 0.965 | [9] 1.04 | [10] 1 | [11] 1 | [12] 1.02

ClC1=C(Cl)C2(Cl)[C@H]3[C@@H]4O[C@@H]4[C@H](Cl)[C@H]3C1(Cl)C2(Cl)Cl (single isomer, unassigned; isomer b)
inactive: [1] 0.931 | [2] 0.995 | [3] 0.983 | [4] 0.979 | [5] 0.923 | [6] 0.95 | [7] 0.501 | [8] 1.07 | [9] 1.03 | [10] 0.969 | [11] 0.894 | [12] 0.961

CNc1cnn(-c2cccc(C(F)(F)F)c2)c(=O)c1Cl
inactive: [1] 0.978 | [2] 0.99 | [3] 0.981 | [4] 0.995 | [5] 0.946 | [6] 0.975 | [7] 0.943 | [8] 0.992 | [9] 1.01 | [10] 0.989 | [11] 1.03 | [12] 0.976

CCCOCCN(C(=O)CCl)c1c(CC)cccc1CC
inactive: [1] 0.988 | [2] 0.963 | [3] 0.985 | [4] 1.02 | [5] 0.945 | [6] 0.927 | [7] 1.12 | [8] 1.02 | [9] 0.848 | [10] 0.942 | [11] 0.947 | [12] 0.952
